Reference: PubChem BioAssay

How the values were obtained:
[1] = target: Tumor necrosis factor receptor superfamily member 10B (Homo sapiens) (UniProt O14763); test: viability loss of caspase-8 NB7 cells with TRAIL – with/without TRAIL, luminescence panel, confirmation (AID 651596); conditions: NB7 neuroblastoma + caspase-8, TRAIL sensitization, NB7 Caspase-8, with TRAIL, mean of runs, at 10 µM, stronger effect = higher value
[2] = as above; conditions: NB7 neuroblastoma + caspase-8, without TRAIL, NB7 Caspase-8, without TRAIL, mean of runs, at 10 µM

Tumor necrosis factor receptor superfamily member 10B (Homo sapiens), sequence (O14763 whole entry, looked up): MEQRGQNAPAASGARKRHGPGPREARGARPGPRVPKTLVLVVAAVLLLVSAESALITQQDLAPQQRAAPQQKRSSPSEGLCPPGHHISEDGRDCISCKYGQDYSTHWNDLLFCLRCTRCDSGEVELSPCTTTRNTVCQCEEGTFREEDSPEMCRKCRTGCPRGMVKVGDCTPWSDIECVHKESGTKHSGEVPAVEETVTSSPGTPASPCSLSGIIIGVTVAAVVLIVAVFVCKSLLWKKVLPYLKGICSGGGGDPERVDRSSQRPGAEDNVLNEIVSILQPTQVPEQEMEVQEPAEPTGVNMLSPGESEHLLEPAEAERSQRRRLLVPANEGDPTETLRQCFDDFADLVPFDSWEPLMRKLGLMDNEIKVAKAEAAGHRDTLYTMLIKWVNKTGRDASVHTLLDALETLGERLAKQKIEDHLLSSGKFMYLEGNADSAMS

| Compound | activity [1] [%] | activity [2] [%] |
| --- | --- | --- |
| Cc1onc(C(=O)N2CCN(C(c3ccccc3)c3ccccc3)CC2)c1[N+](=O)[O-] | 99.8 | 97 |
| CCCOc1ccc(-c2cn3ccccc3n2)cc1 | 92.7 | 91.2 |
| Cc1ccc(N2Cc3ccccc3C2=O)cc1 | 64.7 | 59.3 |
| COc1ccc2[nH]c(-c3ccc(C)cc3)cc(=O)c2c1 | 87.4 | 87.8 |
| CCN1CCN(c2ccc(S(=O)(=O)N3CCCCC3)cc2NC(=O)c2ccc([N+](=O)[O-])s2)CC1 | 49.6 | 54.1 |
| COc1ccc2nc(Nc3ccccc3)sc2c1 | 49.2 | 38.6 |
| COc1ccc(-c2cc3nc(C)cc(N)n3n2)cc1 | 90.2 | 86.5 |
| Cc1cc(C)nc(NC(=O)/C=C/c2ccc3c(c2)OCO3)c1 | 70.2 | 75.5 |
| Cc1nc2c(ccc3nc(NC(=O)c4ccc5c(c4)OCCO5)sc32)s1 | 82.8 | 84.3 |
| CCOc1ccc(C(=O)Nc2ccc3c(c2)OCCO3)cc1 | 70.5 | 61.4 |
| COc1ccc2c(n1)Sc1nc3ccccc3nc1N2 | 4.47 | 4.42 |
| O=C(CCl)N1CCN(S(=O)(=O)c2ccc3c(c2)CCC3)CC1 | 97.7 | 97.1 |
| COCCOCCn1c(/C=C/c2ccccc2)nc2ccccc21 | 65.4 | 77.1 |
| CCC(C)c1ccc(O)c(/C=N/O)c1 (stereo not given) | 38 | 56.6 |
| Cc1nn(-c2ccccc2)c(/N=C/c2ccc(O)cc2)c1-c1ccccc1 | 39.1 | 13.9 |
| COc1cccc(/C=C/C(=O)Nc2ccc3c(c2)OCCO3)c1OC | 83.7 | 82 |
| O=C1N(c2ccccc2)CCN1c1ccccc1 | 67.2 | 62.8 |
| COc1ccc(-c2cc(-c3ccccc3)c(C#N)c(S(C)=O)n2)cc1 (stereo not given) | 95.2 | 99.2 |
| Cc1ccccc1Nc1nc(N)c2ccccc2n1 | 63.9 | 59.8 |
| O=C1C(=C2CCc3ccccc32)Cc2ccccc21 | 41.5 | 48.9 |
| CC(C)Cc1ccc(C(C)CC2=CCC(CN(C)C)C2=O)cc1 (stereo not given) | 86.2 | 91.8 |
| CCN1CCN(c2ccc(S(=O)(=O)N3CCCCC3)cc2NC(=O)c2ccc([N+](=O)[O-])o2)CC1 | 59.8 | 61.9 |
| Cc1cccc(NS(=O)(=O)c2ccc3c(c2)Cc2cc(S(=O)(=O)Nc4cccc(C)c4C)ccc2-3)c1C | 72.1 | 77.5 |

| Compound | activity [1] [%] | activity [2] [%] |
| --- | --- | --- |
| CN1C(=O)c2ccccc2C(C(=O)NCCCN2CCCC2)C1c1c[nH]c2ccccc12 (stereo not given) | 45.5 | 55.5 |
| Cc1cccc(CS(=O)(=O)c2ncc(Cl)c(C(=O)Nc3nnc(C(C)C)s3)n2)c1 | 93.5 | 86.1 |
| Cc1ccc(-c2cc(C(=O)N/N=C/c3cccnc3)c3ccccc3n2)cc1C | 43.9 | 35 |
| O=C(/C=C/Nc1ccc(F)cc1)c1cccs1 | 69.7 | 65 |
| S=C(Nc1ccc(Cl)cc1)c1nc2ccccc2[nH]1 | 60.6 | 65.9 |
| COc1cc(SC)ccc1C(=O)Nc1nccs1 | 83.3 | 84.3 |
| COc1ccc(C(=O)Nc2ccc(C)cn2)c(OC)c1 | 95.3 | 95.2 |
| CCOc1cc(NC(=O)CCl)c(OCC)cc1NC(=O)CCl | 96.6 | 98.5 |
| Cc1ccc2nc(-c3ccccn3)oc2c1 | 75.3 | 64.1 |
| O=C(Nc1ccc2c(c1)OCCO2)c1ccc(Br)s1 | 74.3 | 66.8 |
| CC(=O)Nc1sc(C)c(C)c1C(=O)OCC(=O)N(CC(C)C)c1c(N)n(Cc2ccccc2)c(=O)[nH]c1=O | 97.5 | 98.9 |
| O=C(Nc1ccccn1)c1ccc2c(=O)n3c(nc2c1)CCCCC3 | 50.4 | 62.5 |
| CCC(=O)Nc1ccc(NC(=O)c2ccco2)cc1 | 35.1 | 41.4 |
| Cc1cccc(/C(N)=N/OC(=O)c2ccoc2C)c1 | 90.8 | 91.8 |
| Cc1ccc(C(=O)Nc2ccc3c(c2)CCC3)cc1 | 78.7 | 76.2 |
| CCN1CCCC1CNC(=O)c1ccc2c(c1)NC(=O)/C(=C\c1ccc(C)cc1)S2 (stereo not given) | 89.7 | 98.9 |
| COn1c(SC2CCCCC2)nc2ccccc2c1=O | 60.3 | 60.1 |
| Cc1cc(C(=O)CSc2nnc(N)s2)c(C)n1Cc1cccs1 | 72.5 | 77.5 |
| C#CCSc1nnc(CSc2nc3ccccc3s2)n1-c1ccccc1 | 95.3 | 94.8 |
| COc1ccc(C(=O)Nc2ccc3ncccc3c2)cc1 | 87.7 | 85.3 |
| Cc1ccnc(NC(=O)c2ccc(Br)s2)c1 | 52.3 | 53 |
| C#CCN(C[C@@H]1[C@@H](OC(=O)NCC2CCCCC2)[C@@H](OC(=O)NCC2CCCCC2)Cn2c(=O)ccc(=O)n21)S(=O)(=O)c1ccc(C)cc1 | 97.7 | 98.3 |
